Data on three molecules can be found in PubChem BioAssay AID1508601 (ICCB-Longwood Screening Facility, Harvard Medical School, 2020).

Among all 5,700 compounds or so, about 85 (1%) were called active. No stated cut-off is given here; in the data, active means p53-positive nuclei above about 36% (passing the limit was not always enough); inactive means the rest. Many of the other results were omitted from the sample, so actives are more common in it than they were.

Assay [1] is described as follows: p53 stabilisation in HPV-positive human cells, imaging, p53-positive nuclei imaging, 24 h, 48 h (AID 1508601). As to conditions: 24/48 h.
Assay [2] addresses Cellular tumor antigen p53 (Homo sapiens) (UniProt P04637). The assay is described as above. To be noted: 24/48 h, stronger effect = higher value.
Setting [3] is: measured here: cell number at 24 h, Library stock concentration: 10 mM.
The mark [4] stands for this setting: measured here: cell number at 48 h, Library stock concentration: 10 mM.
The mark [5] stands for this setting: Library stock concentration: 10 mM.
Where [6] appears, read: measured here: p53 positive nuclei at 24 h, Library stock concentration: 10 mM.

Chain of Cellular tumor antigen p53 (Homo sapiens) (P04637 whole entry, looked up): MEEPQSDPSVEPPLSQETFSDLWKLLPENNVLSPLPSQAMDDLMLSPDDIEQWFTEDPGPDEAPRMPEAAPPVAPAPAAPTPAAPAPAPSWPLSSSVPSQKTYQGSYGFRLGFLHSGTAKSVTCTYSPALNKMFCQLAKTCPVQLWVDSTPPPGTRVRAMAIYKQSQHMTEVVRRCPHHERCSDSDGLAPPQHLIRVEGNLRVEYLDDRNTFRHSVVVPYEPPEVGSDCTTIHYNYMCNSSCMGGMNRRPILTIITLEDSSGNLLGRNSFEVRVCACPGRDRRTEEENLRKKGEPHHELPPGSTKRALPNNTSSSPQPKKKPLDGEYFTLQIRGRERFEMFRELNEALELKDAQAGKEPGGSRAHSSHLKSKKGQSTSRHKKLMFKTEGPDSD

For `Cc1cc(OCCCS(C)(=O)=O)cc(C)c1-c1cccc(COc2ccc3c(c2)OCC3CC(=O)O)c1` (centres undefined), the nuclei count, normalised amounted to 101% in assay [1] (measured here: cell number at 24 h, Library stock concentration: 46 uM); 107% in assay [1] (measured here: cell number at 24 h, Library stock concentration: 278 uM); 104% in assay [1] (measured here: cell number at 24 h, Library stock concentration: 1.67 mM); 125% in assay [1] (measured here: cell number at 24 h, Library stock concentration: 3.33 mM); 103% in assay [1] (setting [3]); 105% in assay [1] (measured here: cell number at 48 h, Library stock concentration: 46 uM). Besides, the nuclei count, normalised was found to be 104% in assay [1] (measured here: cell number at 48 h, Library stock concentration: 278 uM); 104% in assay [1] (measured here: cell number at 48 h, Library stock concentration: 1.67 mM); 119% in assay [1] (measured here: cell number at 48 h, Library stock concentration: 3.33 mM); 103% in assay [1] (setting [4]). For the same molecule, the p53-positive nuclei, normalised in assay [2] (Library stock concentration: 46 uM) is -0.0206% (inactive); in assay [2] (Library stock concentration: 278 uM), -0.0568% (inactive); in assay [2] (Library stock concentration: 1.67 mM) it was -0.0557% (inactive); in assay [2] (Library stock concentration: 3.33 mM) it was -0.149% (inactive); in assay [2] (setting [5]), 0.322% (inactive); in assay [2] (measured here: p53 positive nuclei at 24 h, Library stock concentration: 46 uM), -0.152%. Besides, the p53-positive nuclei, normalised in assay [2] (measured here: p53 positive nuclei at 24 h, Library stock concentration: 278 uM) is 0.151%; in assay [2] (measured here: p53 positive nuclei at 24 h, Library stock concentration: 1.67 mM), -0.156%; in assay [2] (measured here: p53 positive nuclei at 24 h, Library stock concentration: 3.33 mM), -0.546%; in assay [2] (setting [6]) it was -0.0299%.

With `O=C(O)/C=C/CCCCCCCCC(=O)O`, the nuclei count, normalised in assay [1] (measured here: cell number at 24 h, concentration not given here) is 111%; in assay [1] (measured here: cell number at 48 h, concentration not given here), 107%. Besides, the p53-positive nuclei, normalised in assay [2] (concentration not given here) was 0.0752% (inactive); in assay [2] (measured here: p53 positive nuclei at 24 h, concentration not given here), 0.0107%.

For the molecule `C=C1C(=O)OC(CCCCCCCC)C1C(=O)O` (centres undefined), the nuclei count, normalised in assay [1] (measured here: cell number at 24 h, Library stock concentration: 500 nM) came out at 115%; in assay [1] (measured here: cell number at 24 h, Library stock concentration: 1.5 uM), 107%; in assay [1] (measured here: cell number at 24 h, Library stock concentration: 4.6 uM), 111%; in assay [1] (measured here: cell number at 24 h, Library stock concentration: 13.7 uM), 112%; in assay [1] (measured here: cell number at 24 h, Library stock concentration: 41 uM) it was 108%; in assay [1] (measured here: cell number at 24 h, Library stock concentration: 123 uM) it was 110%. For the same molecule, the nuclei count, normalised in assay [1] (measured here: cell number at 24 h, Library stock concentration: 370 uM) came out at 116%; in assay [1] (measured here: cell number at 24 h, Library stock concentration: 1.111 mM), 116%; in assay [1] (measured here: cell number at 24 h, Library stock concentration: 3.333 mM) it was 114%; in assay [1] (setting [3]), 106%; in assay [1] (measured here: cell number at 48 h, Library stock concentration: 500 nM), 112%; in assay [1] (measured here: cell number at 48 h, Library stock concentration: 1.5 uM), 108%. The nuclei count, normalised in assay [1] (measured here: cell number at 48 h, Library stock concentration: 4.6 uM) was 109%; in assay [1] (measured here: cell number at 48 h, Library stock concentration: 13.7 uM) it was 110%; in assay [1] (measured here: cell number at 48 h, Library stock concentration: 41 uM) it was 105%; in assay [1] (measured here: cell number at 48 h, Library stock concentration: 123 uM), 108%; in assay [1] (measured here: cell number at 48 h, Library stock concentration: 370 uM), 116%; in assay [1] (measured here: cell number at 48 h, Library stock concentration: 1.111 mM) it was 114%. For the same molecule, the nuclei count, normalised in assay [1] (measured here: cell number at 48 h, Library stock concentration: 3.333 mM) is 112%; in assay [1] (setting [4]), 107%. In addition, the p53-positive nuclei, normalised in assay [2] (Library stock concentration: 500 nM) is 0.247% (inactive); in assay [2] (Library stock concentration: 1.5 uM), -0.0382% (inactive); in assay [2] (Library stock concentration: 4.6 uM), -0.0805% (inactive); in assay [2] (Library stock concentration: 13.7 uM), -0.0825% (inactive); in assay [2] (Library stock concentration: 41 uM), 0.00899% (inactive); in assay [2] (Library stock concentration: 123 uM), -0.155% (inactive). Further, the p53-positive nuclei, normalised in assay [2] (Library stock concentration: 370 uM) is 0.0153% (inactive); in assay [2] (Library stock concentration: 1.111 mM) it was -0.0515% (inactive); in assay [2] (Library stock concentration: 3.333 mM), 0.104% (inactive); in assay [2] (setting [5]), 0.0835% (inactive); in assay [2] (measured here: p53 positive nuclei at 24 h, Library stock concentration: 500 nM), -0.115%; in assay [2] (measured here: p53 positive nuclei at 24 h, Library stock concentration: 1.5 uM), 0.12%. In addition, the p53-positive nuclei, normalised was -0.0584% in assay [2] (measured here: p53 positive nuclei at 24 h, Library stock concentration: 4.6 uM); -0.0585% in assay [2] (measured here: p53 positive nuclei at 24 h, Library stock concentration: 13.7 uM); 0.0028% in assay [2] (measured here: p53 positive nuclei at 24 h, Library stock concentration: 41 uM); -0.115% in assay [2] (measured here: p53 positive nuclei at 24 h, Library stock concentration: 123 uM); -0.0115% in assay [2] (measured here: p53 positive nuclei at 24 h, Library stock concentration: 370 uM); 0.0471% in assay [2] (measured here: p53 positive nuclei at 24 h, Library stock concentration: 1.111 mM). In addition, the p53-positive nuclei, normalised is 0.103% in assay [2] (measured here: p53 positive nuclei at 24 h, Library stock concentration: 3.333 mM) and -0.112% in assay [2] (setting [6]).
